This note sets out measurements from PubChem BioAssay (NCI).

Assay [1] is described as follows: NCI Yeast Anticancer Drug Screen. Data for the rad50 strain (AID 155).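 Further: 0% = growth of vehicle-only cultures of the same strain.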 The conditions noted are these: S. cerevisiae rad50 strain growth inhibition; at 50.0 µM; stronger effect = higher value. The method in brief: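 Readout: growth inhibition relative to vehicle-treated cultures. Compound exposure was carried out in a genetically defined yeast strain deficient in DNA damage repair.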

Assay [2] is described as follows: NCI Yeast Anticancer Drug Screen. Data for the mec2-1 strain (AID 157). The settings on record: S. cerevisiae mec2-1 strain, at 50.0 µM, stronger effect = higher value. The method in brief: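 Yeast mec2-1 mutant treated with compound. Readout: growth inhibition vs vehicle controls.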
A short description of assay [3]: NCI Yeast Anticancer Drug Screen. Data for the sgs1 mgt1 strain (AID 161).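 Further: 0% = growth of cultures given vehicle only.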 The settings on record: S. cerevisiae sgs1 mgt1 strain, at 50.0 µM, stronger effect = higher value. In outline: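 Mutant yeast exposed to compound; growth scored against vehicle-only wells.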
Assay [4] can be described thus: NCI Yeast Anticancer Drug Screen. Data for the bub3 strain (AID 167). The conditions noted are these: S. cerevisiae bub3 mutant strain, at 50.0 µM, stronger effect = higher value. The method in brief: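 Readout: yeast growth inhibition, expressed relative to vehicle-only wells. The test organism is a mutant strain from a panel with lesions in DNA repair or checkpoint genes.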

Assay [5] can be described thus: NCI Yeast Anticancer Drug Screen. Data for the mlh1 rad18 strain (AID 175). The settings on record: S. cerevisiae mlh1 rad18 strain growth inhibition; at 50.0 µM; stronger effect = higher value. In outline: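 Yeast w/ defined DNA-repair lesions; compound exposure; growth vs vehicle controls → % inhibition.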
Assay [6] in a line: NCI Yeast Anticancer Drug Screen. Data for the cln2 rad14 strain (AID 165).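 Further: 0% = growth equal to vehicle treated cultures.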 The conditions noted are these: S. cerevisiae cln2 rad14 strain, at 50.0 µM, stronger effect = higher value. In outline:
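cln2 rad14 yeast strain; compound exposure; growth inhibition read vs vehicle controls.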

The panel holds about 79,000 compounds, 15% with a hit somewhere; the sample as a whole holds those more often. Values without a mark were called inactive. Calls of active or inactive are those of the source. No stated cut-off is given here; in the data, active means growth inhibition above about 70%; inactive means the rest.

For `Nc1ccc([As](=O)(O)O)cc1C(=O)O`, the growth inhibition in assay [1] was -16.3%; in assay [2], -18.8%; in assay [3] it was -6.7%; in assay [4], 7.2%; in assay [5], -2.3%.
As to `S=P(NCc1cccc(CNP(=S)(N2CC2)N2CC2)c1)(N1CC1)N1CC1`, the growth inhibition in assay [1] was 24.4%; in assay [2], -0.2%; in assay [3] it was 16.2%; in assay [4], -1.6%; in assay [5], 9.4%.
On to `C1CCN2CC34CC(CC5CCCN(C6CCCC3N6)C54)C2C1` (centres undefined), for which the growth inhibition in assay [1] was -19.5%; in assay [2], -43.1%; in assay [3], -22.1%; in assay [4] it was -36.3%; in assay [5] it was -99.8%.
The matching figures for `O=C([CH-]C(=O)c1ccccc1)c1ccccc1.[CH2-]C.[CH2-]C.[Tl+3]`: 52.3%, 35.6%, 37.2%, 60.1% and 55.1%.
The matching figures for `COc1ccc(C(C#N)C(C)=O)cc1` (centres undefined): 6.75%, 4.85%, 12.4%, -3.9% and -12.4%.
The matching figures for `COc1cc2c(c(OC)c1OC)-c1ccc(SC)c(=O)cc1[C@@H](NC(C)=O)CC2`: -12.4%, -16.9%, -19.1%, -27.4% and -7.3%.
On to `C/C(CC(C)(C)N1CC1)=N\N`, for which the growth inhibition in assay [1] is -19.7%; in assay [2] it was -12.8%; in assay [3], -7.75%; in assay [4] it was -7.95%; in assay [5], -8.95%.
On the same counts, the results for `[CH3][Sn]([Cl])([Cl])[c]1ccccc1` are -22.9%, 2.05%, 8.7%, -12.8% and 1.6%.
The matching figures for `COc1c(O)cc2c(c1OC)-c1ccc(SC)c(=O)cc1C(NC(C)=O)CC2` (centres undefined): 10.4%, -9.4%, 4.95%, 1.95% and 23.9%.
The matching figures for `N.N.N.N.N.O=C([O-])C(=O)[O-].[Co+3].[O-][Cl+3]([O-])([O-])O.[O-][Cl+3]([O-])([O-])[O-]`: -12.3%, 11.8%, -22.9%, 0.8% and -12.7%.
In the case of `CC(=O)NC(CS)C(=O)[O-].CC(=O)NC(CS)C(=O)[O-].N.N.[Pt+4]` (centres undefined), the growth inhibition in assay [1] was 7.85%; in assay [2], -9.85%; in assay [3] it was 15.2%; in assay [4], 14.4%; in assay [5] it was 27.2%.
Turning to `CN1C(=O)C2(c3ccccc31)C1CC3C(CO1)C1C2C3(CO)CN1C#N` (centres undefined), the growth inhibition in assay [1] was 34.1%; in assay [2], 12.9%; in assay [6] it was 1.1%; in assay [4] it was -22.1%; in assay [5], -6.8%.
On the same counts, the results for `CC1(C)OCC(CO)(Nc2nc(N3CC3)nc(N3CC3)n2)CO1` are -12.6%, 2.9%, -38%, 5.6% and -2.8%.
For `COC12c3ccccc3-c3ccccc3C1[C@@H](C(=O)O)[C@H]2C(=O)O` (some centres undefined), the growth inhibition in assay [1] is 11.2%; in assay [2], 1.6%; in assay [3], -11.6%; in assay [4], -24.4%; in assay [5], -10.3%.
For `C[n+]1ccc(/C=C\c2ccc(N(CCCl)CCCl)cc2)c2ccccc21`, the growth inhibition was 4.8% in assay [1]; 15.9% in assay [2]; 24.1% in assay [6]; 15.4% in assay [4]; 18.6% in assay [5].
For `CCCCCCCC(=O)[O-].N.N.N.N.N.[Co+3].[O-][Cl+3]([O-])([O-])[O-]`, the growth inhibition in assay [1] is -16.1%; in assay [2], 20.2%; in assay [6], 9.1%; in assay [4] it was -10.7%; in assay [5], -13.3%.
For `C/C=C(/C)C(=O)O[C@H]1CC[C@@]2(C)[C@@H]3CC[C@H]4[C@]5(O)C[C@H](O)[C@@]6(O)[C@@H](CN7C[C@@H](C)CC[C@H]7[C@@]6(C)O)[C@]5(O)C[C@@]42O[C@@]13O`, the growth inhibition in assay [1] is 27.1%; in assay [2] it was -15.9%; in assay [6], 0.35%; in assay [4], 22.8%; in assay [5], 30.6%.
Take `ClCc1ccccc1`: the growth inhibition in assay [1] was 40%; in assay [2], 8.8%; in assay [3], 4.9%; in assay [4] it was 30.6%; in assay [5] it was 22.5%.
With `O=[N+]([O-])c1ccc(CI)cc1`, the growth inhibition was 5.65% in assay [1]; 34.2% in assay [2]; -3.55% in assay [6]; 13.4% in assay [4]; 23.3% in assay [5].
On the same counts, the results for `CC1CN1P(=O)(N1CCCC1)N1CC1C` (centres undefined) are 5.25%, 15.1%, 6.5%, -1.5% and 13.4%.
Turning to `CCC1(O)C(=O)OCc2c1cc1n(c2=O)Cc2cc3cc(N)ccc3nc2-1` (centres undefined), the growth inhibition was 85% (active) in assay [1]; 88.5% (active) in assay [2]; 56.8% in assay [6]; 56.1% in assay [4]; 72.2% (active) in assay [5].
The matching figures for `CC(C)N[C@@H]1CCC[C@H]1O`: 4.5%, -0.1%, 11.7%, 4.05% and -19.5%.
The matching figures for `NNC(=O)NNC(=O)NN`: -5.95%, -3.1%, 1.65%, -8.25% and 9.9%.
On the same counts, the results for `CN(N)/N=N/c1nc[nH]c1[N+](=O)[O-]` are -11.9%, -24.6%, 4.85%, -12.1% and -3.4%.
Turning to `CC[O-].CC[O-].O=C([CH-]C(=O)c1ccccc1)c1ccccc1.O=C([CH-]C(=O)c1ccccc1)c1ccccc1.[Ti+4]`, the growth inhibition was 34.3% in assay [1]; 30.9% in assay [2]; 29.1% in assay [3]; 52.7% in assay [4]; 26.1% in assay [5].
For the molecule `O=C(CBr)OCCOC(=O)CBr`, the growth inhibition in assay [1] was 0.55%; in assay [2], 18.4%; in assay [6], 14.4%; in assay [4], 28.5%; in assay [5] it was -3.95%.
With `S=C(N/N=C\c1cccc(I)c1)NC1CN2CCC1CC2` (centres undefined), the growth inhibition is 19.1% in assay [1]; 3.25% in assay [2]; 14.8% in assay [6]; 3.2% in assay [4]; 13.9% in assay [5].
On the same counts, the results for `CCCCN1CCC2(C)c3cc(O)ccc3CC1C2CC` (centres undefined) are 6.8%, 9.5%, -46.6%, 11.3% and 12.7%.
On the same counts, the results for `CC(=O)CC(C)C(=O)O` (centres undefined) (tested in a mixture with another compound) are -5.9%, -11%, -6.55%, -5.6% and -20.6%.
The matching figures for `N/C(=N\NS(=O)(=O)c1ccccc1)N[N+](=O)[O-]`: -3.1%, 21.7%, -8.55%, 24.2% and 7.25%.
Turning to `O=[N+]([O-])c1ccc(/C=C/c2cc(Cl)ccc2S(=O)(=O)F)c(Cl)c1`, the growth inhibition was 2.6% in assay [1]; -0.85% in assay [2]; 13.4% in assay [6]; 12.9% in assay [4]; -4.35% in assay [5].
On to `N#CC(C#N)=Cc1ccccc1C(=O)O`, for which the growth inhibition in assay [1] was 14.9%; in assay [2] it was 11.3%; in assay [6] it was 14.7%; in assay [4] it was 7.15%; in assay [5], -4.1%.
Regarding `c1cc[c]([Hg][S]c2nc3ccccc3s2)cc1`, the growth inhibition in assay [1] was -22.4%; in assay [2] it was -7.1%; in assay [6] it was -37.3%; in assay [4], -5.15%; in assay [5] it was -5.1%.
Regarding `N#Cc1ccc(Cl)cc1`, the growth inhibition is 9.65% in assay [1], -21.7% in assay [2], -2.6% in assay [6] and -4.7% in assay [4].
Consider `N#CCN(CC#N)[N+](=O)[O-]`, for which the growth inhibition in assay [1] was 6.8%; in assay [2], -4.95%; in assay [6], -6%; in assay [4], -26.3%; in assay [5], 0.4%.
On the same counts, the results for `O=NNc1ncc([N+](=O)[O-])cn1` are -1.05%, 5.35%, -23.4%, -5% and -8.4%.
The matching figures for `Cc1ccc2cc3c(ccc4ccccc43)c3c2c1CC3`: -9.05%, -23.9%, -3.4%, 13.3% and 1.85%.
The matching figures for `CC(=O)O[C@H]1CC[C@]2(C)[C@H]3CC[C@]4(C)[C@@H](OC(C)=O)CC[C@H]4[C@@H]3[C@H](C=O)[C@]2(O)C1`: 7.9%, 4.35%, 4.25%, -0.75% and 8.7%.
Regarding `Nc1ccc([N+](=O)[O-])cc1N`, the growth inhibition in assay [1] is 9.15%; in assay [2] it was -14.7%; in assay [3], -12.8%; in assay [4], -17.4%; in assay [5], 10.2%.
Regarding `CCOc1ccc(/C=C/c2cc(OC)c(OC)c(OC)c2)cc1`, the growth inhibition in assay [1] is -27.9%; in assay [2], -21.7%; in assay [6] it was -10.3%; in assay [4], -8.6%; in assay [5], -34.2%.
Turning to `CC(=O)OC(C)(C)/C=C/C(=O)[C@](C)(O)[C@H]1[C@H](O)C[C@@]2(C)[C@@H]3CC=C4[C@@H](C=C(O)C(=O)C4(C)C)[C@]3(C)C(=O)C[C@]12C`, the growth inhibition is -4.6% in assay [1]; -36.5% in assay [2]; -10.8% in assay [6]; -15.7% in assay [4]; -16.1% in assay [5].
The matching figures for `C#CCOCC(O)C[As](=O)(O)c1cccc(Cl)c1` (centres undefined): 5.85%, 16.5%, -5.3%, 10.7% and -8.75%.
On the same counts, the results for `CCCCCCCCCCCCCCCCP(=O)(O)OP(=O)(O)OCC1OC(n2cnc3c(N)ncnc32)C(O)C1O` (centres undefined) are 58.3%, 53.2%, 58.6%, 44.6% and 80.3% (active).
On to `CCC1CC[Si](C)(C)CC12C(=O)NC(=O)NC2=O` (centres undefined), for which the growth inhibition in assay [1] is 0.85%; in assay [2] it was -2.25%; in assay [6], 1.65%; in assay [4], 12.9%; in assay [5], -0.55%.
